Screening results from PubChem.
Only some compounds are listed: those with a hit (about 1.6% of all), similar ones and a draw of the others.
eIF4H inh: inhibitors of RNA binding by human eIF4H; Q15056; eIF4H fluorescence polarization binding assay; inhibition, % at 35 µM; 0.94% of 290,000 active;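 note: calls also rest on retests at 20 µM and on dose response follow-up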
MLLE-PAM2 inh: blocks PAM2 peptide binding to the PABP1 MLLE domain | P11940 | GST-MLLE / FITC-PAM2 fluorescence polarization | inhibition, % at 20 µM | 0.36% of 360,000 active; in the data active = inhibition above about 35%, passing the limit was not always enough
eIF4E-4G inh: eIF4E/eIF4G interaction inhibition in translation initiation. P63073+Q04637. TR-FRET eIF4E-eIF4GI(517-606) binding, 2 h. inhibition, % at 21.7 µM. 0.37% of 220,000 active. AID 782;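 active = inhibition above about 30%, limit read from the data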
PERK inhibitor: blocks human PERK kinase; Q9NZJ5; CHO PERK-DD fusion, SEAP luminescence translation reporter; inhibition, % at 5.6 µM; 0.17% of 220,000 active;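 active = inhibition above the mean inhibition of all tested compounds plus 3 SD, set separately per screening campaign, cut at about 2.9% in these data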;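 note: PERK kinase domain activated by AP20187 dimerizer at 100 nM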
PABP FP inh: PABP-poly(A) binding inhibition | P11940 | PABP-poly(A) RNA binding, fluorescence polarization | calls only at 35 µM | 1% of 290,000 active | AID 2014;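 note: calls also rest on retests at 20 µM and on dose response follow-up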
Large screens that a line does not name were inactive. Unless noted, the rule behind the calls is not given here.

Cc1cc(N)ccc1-n1c(C)ccc1C	none
O=C(Nc1cccs1)Nc1c(F)c(F)cc(F)c1F	eIF4H inh 69.4, PABP FP inh active
Cc1ccc(S(=O)(=O)Nc2c(C)n(C)n(-c3ccccc3)c2=O)cc1C(=O)NCc1ccccn1	eIF4E-4G inh 84
Cc1ccccc1CN1CCN(Cc2ccc3cccc(F)c3n2)CC1CCO (centres undefined)	none (no result: eIF4E-4G inh, PERK inhibitor)
COc1ccc(OCc2nn3c(-c4ccco4)nnc3s2)cc1	none
NS(=O)(=O)c1ccc(NC(=O)c2ccc3nccnc3c2)cc1	eIF4E-4G inh 94
O=C(CCCN1C(=O)/C(=C/c2ccco2)SC1=S)Nc1ccccc1C(=O)O	eIF4H inh 100, PABP FP inh active
COCCNS(=O)(=O)c1ccc2c(c1)oc(=O)c1cc(S(=O)(=O)NCCOC)ccc12	PABP FP inh active (no result: MLLE-PAM2 inh)
CCOc1cccc(C(=O)NNC(=O)C2C3C=CC(C3)C2C(=O)O)c1 (centres undefined)	none (no result: eIF4E-4G inh, PERK inhibitor)
CC1=CCC(C(=O)O)C(C(=O)NC2CCCCC2)C1 (centres undefined)	eIF4H inh 70 (no result: eIF4E-4G inh, PERK inhibitor)
Cc1ccc(/C=C2\SC(=S)N(C3CCS(=O)(=O)C3)C2=O)cc1 (centres undefined)	none
Cc1cc(C(=O)CSc2nnc(-c3ccncc3)n2-c2ccccc2)c(C)n1C	eIF4H inh 120.4, PABP FP inh active
Cc1ccc(OCC(=O)NCCCNC(=O)c2ccc(C)nc2)cc1	none (no result: eIF4E-4G inh, PERK inhibitor)
Cc1ccc(S(=O)(=O)/N=C2/NC(=O)/C(=C\c3ccco3)S2)cc1	eIF4H inh 66, PABP FP inh active
O=C(Nc1ccnc(-c2ccncc2)n1)c1ccc(Cl)cc1	none
NC(=S)N/N=C/c1ccc(C23CC4CC(CC(C4)C2)C3)cc1	none (no result: MLLE-PAM2 inh, eIF4E-4G inh, PERK inhibitor)
CCCCC1=CC2=CC(=O)C(C)(OC(=O)CC)C(=O)C2=CN1C1CCCCC1 (centres undefined)	none (no result: PERK inhibitor)
O=P(OCC1CC1)(c1ccccc1)c1ccccc1	PABP FP inh active
O=[N+]([O-])c1cccc(C(=Nc2cccc(Cl)c2)NO)c1	eIF4H inh 70, PABP FP inh active
CCCSc1nc(C)cc(C)c1S(=O)(=O)c1ccccc1C	none
Cc1ccoc1C(=O)NCCNC(=O)c1occc1C	none (no result: eIF4H inh, eIF4E-4G inh, PERK inhibitor, PABP FP inh)
CCOC(=O)c1ccc2c(c1)C1C=CCC1C(C(=O)O)N2 (centres undefined)	eIF4H inh 92, eIF4E-4G inh 47, PABP FP inh active (no result: MLLE-PAM2 inh)
COc1ccc(-c2noc(COC(=O)c3ccco3)n2)cc1OC	none (no result: eIF4H inh, eIF4E-4G inh, PERK inhibitor, PABP FP inh)
CC(C)c1ccc(NC(=O)C2(C)Cc3c(-c4ccc5c(c4)OCO5)ccnc3O2)cc1 (centres undefined)	none (no result: eIF4H inh, eIF4E-4G inh, PERK inhibitor, PABP FP inh)
C/C(=N\NC(=O)c1cc(-c2ccco2)nc2ccccc12)c1cccnc1	eIF4H inh 81.7, PABP FP inh active
CCN(C(=O)CN1CCCc2ccccc21)c1c(N)n(Cc2ccccc2)c(=O)[nH]c1=O	eIF4H inh 99, PABP FP inh active (no result: MLLE-PAM2 inh, eIF4E-4G inh, PERK inhibitor)
COCCn1c(=N)c(C(=O)NCc2ccco2)cc2c(=O)n3cc(C)ccc3nc21	eIF4H inh 107, MLLE-PAM2 inh 69
COc1ccc(-c2csc(NC(=O)CSc3n[nH]c(C)n3)n2)cc1	none (no result: eIF4E-4G inh, PERK inhibitor)
CCOc1cc(C(=S)N2CCCC2)ccc1O	none (no result: eIF4E-4G inh, PERK inhibitor)
C=C1c2cccc(O)c2C(O)=C2C(=O)[C@]3(O)C(O)=C(C(N)=O)C(=O)[C@@H](N(C)C)[C@@H]3[C@@H](O)[C@H]12	eIF4H inh 107.0, PABP FP inh active
O=C(O)c1ccc(CSc2n[nH]c(-c3ccco3)n2)cc1	eIF4H inh 77, PABP FP inh active
Cc1cc(C(=O)Nc2sccc2C#N)c2ccccc2n1	PABP FP inh active (no result: eIF4E-4G inh, PERK inhibitor)
CCCC(C)c1nnc(NC(=O)C2CCCO2)s1 (centres undefined)	none
Cc1cc(C)c2c(=O)c(C#N)coc2c1	MLLE-PAM2 inh 39
COc1ccc(NC(=O)/C=C/c2c(Cl)nc3ccccn23)cc1	eIF4H inh 1.5, PABP FP inh active
O=Cc1cccc(OC(=O)/C=C/c2ccco2)c1	eIF4H inh 89.4, PABP FP inh active (no result: eIF4E-4G inh, PERK inhibitor)
COc1ccc(CCn2c(O)cc3nn(-c4nc5ccccc5s4)c(=O)c-3c2C)cc1	eIF4H inh 68.0, PABP FP inh active
CCC1OC2(C)OC(=N)C1(C#N)C(C#N)(C#N)C2c1ccccc1 (centres undefined)	eIF4H inh inconclusive
CCCCC1=CC2=CC(=O)C(C)(OC(=O)CC)C(=O)C2=CN1CCCCO (centres undefined)	MLLE-PAM2 inh 45 (no result: PERK inhibitor)
Cc1ccc(Nc2c([N+](=O)[O-])ccc3c2=NC2(CCCCC2)N=3)cc1	MLLE-PAM2 inh 39
Cc1ccc(-n2c(-c3ccc(Cl)cc3)c[n+]3c2CCC3)cc1	eIF4E-4G inh 94
O=S1(=O)CCN(C(CCO)c2cccc(C(F)(F)F)c2)CC1 (centres undefined)	none
CCOC(=O)C(Cc1cc(N)c(Oc2ccc(OC)cc2)c(N)c1)NC(C)=O (centres undefined)	none (no result: eIF4H inh, eIF4E-4G inh, PERK inhibitor, PABP FP inh)
COc1ccc2c(c1)Cc1sc(NC(C)=O)nc1-2	MLLE-PAM2 inh 37.3
Cc1[nH]c2ccccc2c1CC(=O)O	none
Cc1ccc(OCC(=O)NNC(=O)c2ccco2)c(C)c1	none (no result: eIF4E-4G inh, PERK inhibitor)
O=C1c2ccc([N+](=O)[O-])cc2NC(c2ccco2)N1/N=C/c1ccco1 (centres undefined)	eIF4H inh 56
O=Cc1c(Cl)[nH]c(=O)n1-c1ccccc1	PABP FP inh active
CC(=O)Nc1ccc(NC(=O)COC(=O)COc2ccc3ccccc3c2)cc1	none (no result: eIF4H inh, eIF4E-4G inh, PERK inhibitor, PABP FP inh)
O=C(COC(=O)c1cccs1)Nc1cccc(S(=O)(=O)N2CCOCC2)c1	none
COc1ccc(Cl)cc1NC(=S)Nc1ccccc1F	MLLE-PAM2 inh 41
Cc1ccc(S(=O)(=O)CCC(=O)NC2CCCCC2)cc1	none (no result: eIF4H inh, eIF4E-4G inh, PERK inhibitor, PABP FP inh)
CCn1c2ccccc2c2cc(NC(=O)c3coc(=O)c(Br)c3)ccc21	eIF4H inh 105
O=C(CSc1ncn(-c2ccccc2)n1)Nc1nc2c(s1)CCCC2	eIF4H inh 74, PABP FP inh active
CCCNC(=O)COc1coc(CN2CCN(c3ccc(F)cc3)CC2)cc1=O	none (no result: eIF4E-4G inh, PERK inhibitor)
Cc1ccc(-c2cc(C(=O)N/N=C/c3c[nH]c4ccccc34)n[nH]2)o1	PABP FP inh active
CC(C)NC(=O)COc1nncc2ccccc12	none
Cc1ccc(S(=O)(=O)N2CCCCC2)cc1C(=O)NCc1ccccn1	none (no result: eIF4E-4G inh, PERK inhibitor)
CCOc1ccc(CNCCc2ccc(S(N)(=O)=O)cc2)cc1	none
O=C(CCS(=O)(=O)c1ccc(Br)cc1)NCc1ccc(F)cc1	eIF4H inh 87 (no result: eIF4E-4G inh, PERK inhibitor)
O=C(Nc1ccc(F)cc1)c1csc(Cc2ccccc2)n1	eIF4H inh 5.5
CC(CC(=O)NC1CCCCC1)S(=O)(=O)c1ccc2c(c1)NC(=O)CO2 (centres undefined)	none (no result: eIF4E-4G inh, PERK inhibitor)
COCCN(C(=O)COC(=O)c1ccccc1Oc1ccccc1)c1c(N)n(Cc2ccccc2)c(=O)[nH]c1=O	none (no result: eIF4E-4G inh, PERK inhibitor)
Cc1cc(C)nc(NC(=S)NC(=O)c2ccccc2F)n1	none (no result: eIF4H inh, eIF4E-4G inh, PERK inhibitor, PABP FP inh)
CC(=O)NCc1cn2c(C)csc2n1	none
